tim10-1 inh – inhibits growth of tim10-1 mutant yeast | S. cerevisiae tim10-1 ts strain growth, BacTiter-Glo, 24 h | inhibition, % at 20 µM | 330,000 compounds, 2.2% hits;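 active = inhibition of at least 40%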;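 also: mutant grown at 25 °C; 0% = DMSO wells with yeast and 100% = wells holding no yeast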
SKKanGAS inh – SKKanGAS growth inhibition. S. pyogenes SKKanGAS, kanamycin growth, BacTiter-Glo, 6 h. inhibition, % at 7.5 µM. 300,000 compounds, 1.3% hits;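 active = mean replicate score, as percent of positive control median, at least 50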;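 also: strain carries kanamycin resistance gene driven by streptokinase promoter and grows in 40 µg/ml kanamycin; loss of luminescence reflects streptokinase promoter inhibition or plain growth inhibition; 0% = median of DMSO wells and 100% = positive control at its reference dose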
tim23-1 inh – growth inhibitors of tim23-1 mutant yeast; S. cerevisiae tim23-1 growth, BacTiter-Glo luminescence, 24 h; 330,000 compounds, 1.3% hits; AID 463212; inhibition, % at 20 µM;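 active = growth inhibition of the mutant yeast at or above 50%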;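 also: temperature-sensitive mutant grown at 25 °C; plate controls were DMSO-treated mutant yeast for no effect and medium wells lacking yeast for full effect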
TIM10 inh – inhibits growth of TIM10 yeast strain; S. cerevisiae TIM10 strain growth, BacTiter-Glo luminescence, 24 h; inhibition, % at 10 µM; 330,000 compounds, 1.4% hits; AID 463195;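 active = inhibition of 40% or more at the single tested concentration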;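 also: wild-type TIM10 isogenic control strain grown at permissive 25 °C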
PfHsp90 set2 – growth inhibition of yeast expressing Plasmodium Hsp90; S. cerevisiae expressing PfHsp90, BacTiter-Glo ATP, 48 h; yeast lacking PDR1 and PDR3 efflux regulators; inhibition, % at 9.4 µM; 310,000 compounds, 0.32% hits; AID 504621;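 active = every replicate shows inhibition above about 80%, whatever the replicate mean, limit read from the data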;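 also: 0% = DMSO neutral controls and 100% = 20 µM radicicol positive controls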
An asterisk follows results filed as active; u = inconclusive; x = not tested or not shown. In the library only some 4.4% were active in any assay of this set; here they are far more common.

SMILES | tim10-1 inh | SKKanGAS inh | tim23-1 inh | TIM10 inh | PfHsp90 set2
N#Cc1c(-c2ccccc2)nc(SCC(=O)Nc2ccccc2)[nH]c1=O | x | x | x | x | -7
CC(=O)N(C)/C=C1\Sc2ccccc2C1=O | -41 | 3 | 18 | -22 | 8
Cc1cc(Oc2nc3c(C)cccn3c(=O)c2/C=C(\C#N)S(=O)(=O)c2ccccc2)ccc1Cl | -21 | -9 | 46 | 27 | -9
O=C(NCc1nc(-c2ccc(C(F)(F)F)cc2)no1)Nc1cc(Cl)cc(Cl)c1 | 26 | 109* | 11 | 22 | -14
COc1cc2cc[n+](Cc3ccc([N+](=O)[O-])cc3)cc2cc1OC | 3 | -3 | 6 | -9 | 6
C[C@@]12CCC=C[C@H]1[C@H](c1ccc3ccccc3c1Br)N(Cc1ccccc1)C2=O | 32 | 75* | 47 | 19 | 9
CC(=O)Oc1c(I)cc(I)cc1C(=O)Nc1ccc(Cl)cc1 | 37 | 124* | 42 | -2 | x
CC1CCCN(S(=O)(=O)c2ccc(C(=O)Nc3nnc(C4=COCCO4)o3)cc2)C1 (centres undefined) | 10 | 66* | -7 | -7 | x
CCCCC[n+]1ccn(C2=C([O-])c3ccccc3C(=O)/C2=N\S(=O)(=O)c2ccccc2)c1 | 4 | 74* | 11 | 12 | 3
Cc1c(C(=O)Nc2nccs2)oc2ccc(Br)cc12 | 13 | x | 11 | 6 | -22
CCc1ccc(-c2ccc3nnc(SCC(N)=O)n3n2)cc1 | 23 | u | 15 | 15 | -15
CC1(C(=O)OCC(=O)Nc2nc(-c3ccc(F)c(F)c3)cs2)CC1(Cl)Cl (centres undefined) | 0 | 71* | 23 | 30 | 14
Nc1nc(Nc2ccccc2)nc(NC2CCCCC2)c1[N+](=O)[O-] | 9 | 79* | 39 | 13 | -24
COc1ccc(C2=NN(C(N)=S)C(c3ccco3)C2)cc1 (centres undefined) | 7 | -3 | 6 | -4 | -15
Cc1ccc(C2CC2C(=O)NNC(=S)Nc2cccc(Cl)c2)cc1 (centres undefined) | 35 | 5 | 15 | 18 | 5
COc1cccc2c1C(=O)c1c(O)c3c(c(O)c1C2=O)CC(O)(C(=O)CO)CC3OC1CC(N(C)C)C(O)C(C)O1 (centres undefined) | x | x | x | x | 106*
COc1ccc2nc(C3CCCCC3)nc(C3CCCCC3)c2c1 | -15 | 90* | 14 | -15 | 15
Cc1ccc(NC(=O)c2nc[nH]c2C(=O)N[C@@H](C)c2ccccc2)cc1 | 36 | 66* | 48 | 31 | x
O=C(Nc1cc(Br)c(O)c(Br)c1)c1cccc(NC(=O)c2ccco2)c1 | -21 | 22 | -5 | -14 | -6
COc1cc(/C=N/NC(=O)Cc2csc(C)n2)ccc1OCC(C)C | 21 | 17 | 12 | 3 | -13
CCCN(CC(=O)Nc1ccccc1C)C(=O)c1ccc(N2CCCC2=O)cc1 | -6 | x | -12 | -9 | -7
Cc1ccc(NCC(=O)c2ccccc2)cc1Cl | 11 | 7 | 7 | 1 | -10
CS(=O)(=O)c1ccc2nc(NC(=O)c3cc4ccccc4o3)sc2c1 | -1 | 31 | 3 | 17 | 5
O=C(Nc1ccc2[nH]ncc2c1)c1ccccc1Cl | 2 | 1 | 3 | 9 | -8
Cc1ccc(C(NC(=O)C(C)C)c2cc([N+](=O)[O-])c3cccnc3c2O)cc1 (centres undefined) | 30 | 89* | 28 | 15 | 67
SMILES | tim10-1 inh | SKKanGAS inh | tim23-1 inh | TIM10 inh | PfHsp90 set2
COc1ccccc1-c1sc2ccccc2c1C#Cc1ccc(N(C)C)cc1 | 30 | x | 13 | 5 | x
CCOC(=O)CNC(=O)CSc1nnc(NC(=O)c2ccc(S(=O)(=O)N3CCOCC3)cc2)s1 | 6 | 18 | 1 | 6 | -21
CCOc1ccccc1OCCCCCc1c(C)n[nH]c1C | 39 | 61* | 4 | 3 | 11
Cc1ccn2c(Nc3ccccc3C)c(-c3ccccn3)nc2c1 | 4 | 96* | 46 | 39 | -6
COc1ccc(C2=NN(C(=O)CCC(=O)O)C(c3ccc(OC)c(OC)c3)C2)cc1 (centres undefined) | 16 | 10 | 11 | 7 | 10
CCN(C(=O)COC(=O)c1ccc2ccccc2n1)c1c(N)n(Cc2ccccc2)c(=O)[nH]c1=O | -2 | x | 8 | -4 | -13
Cc1nnc(SCC2=C(C(=O)O)N3C(=O)C(NC(=O)C(C)n4nc(C(F)(F)F)cc4C)C3SC2)s1 (centres undefined) | 9 | 103* | 12 | 2 | 3
CN(C)CCCN1c2ccccc2Sc2ccc(Cl)cc21 | 37 | 6 | -6 | 19 | -7
COC(=O)c1ccc(NC(=O)c2sc3nc(-c4ccccc4)cn3c2C)cc1 | 9 | 71* | 7 | -5 | 12
COc1ccc(CCC(C)NCc2cccc(Br)c2)cc1 (centres undefined) | -5 | 2 | 7 | 6 | -10
CCc1nnc(NC(=O)CSc2nc3cc4c(cc3cc2C)OCCO4)s1 | 13 | 7 | -19 | -22 | 20
O=C(N/N=C(\c1ccccc1)c1ccccn1)c1ccccc1Cl | 29 | 66* | 35 | 0 | x
Cc1ccc(CNc2nc(C)c(C(=O)N(C)C)s2)cc1 | -10 | -1 | 11 | 10 | -61
Cc1ccc(C(=O)ONC(=O)c2ccc(Cl)cc2)cc1[N+](=O)[O-] | 10 | -5 | 20 | 17 | 108*
CCC1=NN2C(=N)/C(=C\c3cccn3-c3ccc(C)cc3C)C(=O)N=C2S1 | 31 | 32 | 41 | 34 | 94*
Cc1cccc(C)c1NC(=O)CN(C)CC(=O)Nc1sc2c(c1C(N)=O)CCC2 | -5 | 50* | 11 | 6 | -12
CCOC(=O)C1CCCN(S(=O)(=O)c2cc3c4c(c2)CCC(=O)N4CCC3)C1 (centres undefined) | 10 | 17 | 20 | 16 | 6
CC(=O)NNc1nc(-c2ccccc2)c2cc(Br)ccc2n1 | 10 | 0 | -24 | 11 | x
COc1ccc(-c2cc(C3CCNCC3)[nH]n2)cc1 | 20 | 10 | 22 | 7 | 13
Cc1c(C(=O)NCCSCc2cccc(C(F)(F)F)c2)cnn1-c1ccc(Cl)cc1 | 4 | 14 | 44 | 4 | 84*
